Data: PubChem BioAssay
Active and inactive are the calls of the source.

Key:
[1] = test system: PRMT1 (protein arginine N-methyltransferase 1); assay: small molecules binding arginine methyltransferase PRMT1 – biochemical, small-molecule microarray, 635 nm fluorescence, primary screen (AID 1088); details: higher = more signal;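 further: binding of Prmt1 protein to compounds spotted on small-molecule microarray slides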
[2] = growth effects on S. cerevisiae YJM789 – YJM789 clinical isolate, OD600, 24 h, basal, primary screen (AID 1089); details: higher = more signal, called active from +8 up or from −8 down;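 further: growth of clinical yeast isolate S. cerevisiae YJM 789 seeded 1000 cells per well; test concentration not given here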
[3] = S. pombe growth modifiers, basal conditions – strain 972, OD600, 24 h, no modulator, primary screen (AID 1090);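 further: basal condition with compound alone and no growth modifier present; test concentration not given here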; details: S. pombe 972 growth, higher = more signal, called active from +8 up or from −8 down
[4] = budding yeast growth modifiers under rapamycin – strain BY4716, OD600, 96 h, primary screen (AID 1091); further: test concentration not given here; details: S. cerevisiae BY4716 + rapamycin, higher = more signal, called active from +8 up or from −8 down
[5] = molecular target: Torsin-1A-interacting protein 2 (Homo sapiens) (UniProt Q8NFQ8); assay: small molecules binding lysate-expressed LULL1 – cell lysate, human LULL1 lysate, 635/667 nm fluorescence, primary screen (AID 1092); details: small-molecule microarray, hLULL1 lysate binding, 635 nm fluorescence; higher = more signal;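 further: probe is lysate of COS7 cells overexpressing human LULL1; score merges per-feature 667 nm fluorescence with signal-to-noise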
[6] = optical density change of DRC41 E. coli – strain DRC41, OD650, 24 h, E. coli filamentation project, primary screen (AID 1093);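 further: MC1000 strain lacking acrAB efflux and sulA so SOS filamentation is blocked; test concentration not given here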; details: E. coli DRC41 growth, higher = more signal, called active from +8 up or from −8 down
[7] = probe aLefty2 binding to arrayed compounds – biochemical, biotinylated probe, 635/667 nm fluorescence, primary screen (AID 1094); details: small-molecule microarray, higher = more signal;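 further: score merges spot fluorescence near 667 nm with spot signal-to-noise ratio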
[8] = test system: Noggin (protein binding on small-molecule microarray); assay: small molecules binding Noggin protein – biochemical, 635/667 nm fluorescence, primary screen (AID 1095); details: 635 nm fluorescence, higher = more signal;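 further: score merges 667 nm feature fluorescence with signal to noise over triplicate slides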
[9] = molecular target: Neurogenic locus notch homolog protein 3 (Homo sapiens) (UniProt Q9UM47); assay: small molecules binding NOTCH3 protein – biochemical, 635/667 nm fluorescence, primary screen (AID 1096); details: small-molecule microarray, 635 nm fluorescence, higher = more signal
[10] = probe aEGFR binding to arrayed compounds – biochemical, biotinylated probe, 635/667 nm fluorescence, primary screen (AID 1097); details: small-molecule microarray, higher = more signal;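 further: probe is a biotinylated anti-EGFR antibody binding compounds printed on slides; score combines fluorescence near 667 nm and signal to noise of each spot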
[11] = test system: Plasmodium falciparum Sir2 (PF13_0152, Sir2A); assay: Plasmodium falciparum Sir2A binding compounds – biochemical, small-molecule microarray, 635 nm fluorescence, primary screen (AID 1098); details: fluorescence 635 nm, higher = more signal;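 further: score merges spot fluorescence intensity with its signal-to-noise ratio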
[12] = probe aDKK1 binding to arrayed compounds – biochemical, biotinylated probe, 635/667 nm fluorescence, primary screen (AID 1099); details: small-molecule microarray, higher = more signal;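 further: score merges 667nm spot fluorescence with signal to noise across triplicate slides; reference of the scale not given here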
[13] = probe aCHRDL2 binding to arrayed compounds – biochemical, biotinylated probe, 635/667 nm fluorescence, primary screen (AID 1100); details: small-molecule microarray, higher = more signal
[14] = change in splice reporter luminescence, either direction, cell-based, HEK293, spliceosome inhibition project, primary screen (AID 1101); details: HEK293 splicing luciferase reporter, 24 h, higher = more signal, called active from +8 up or from −8 down;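 further: HEK293 cells carrying a splicing-competent luciferase reporter gene; test concentration not given here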
[15] = molecular target: Fibroblast growth factor 10 (Homo sapiens) (UniProt O15520); assay: compounds binding fibroblast growth factor 10 – biochemical, small-molecule microarray, 635 nm fluorescence, primary screen (AID 1102); details: FGF10 binding, fluorescence 635 nm, higher = more signal
[16] = test system: glycogen synthase kinase-3 (GSK3A per assay name; protocol says GSK3B); assay: compounds binding glycogen synthase kinase-3 – biochemical, small-molecule microarray, 635 nm fluorescence, GSK3A, primary screen (AID 1103); details: fluorescence 635 nm, higher = more signal; further: the record names both GSK3A and GSK3B
[17] = molecular target: Epidermal growth factor receptor (Homo sapiens) (UniProt P00533); assay: compounds binding epidermal growth factor receptor – biochemical, small-molecule microarray, 635 nm fluorescence, primary screen (AID 1104); details: EGFR binding, higher = more signal;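 further: score merges 667 nm emission intensity with spot signal to noise over triplicate slides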
[18] = molecular target: Follistatin-related protein 3 (Homo sapiens) (UniProt O95633); assay: compounds binding follistatin-related protein 3 – biochemical, small-molecule microarray, 635 nm fluorescence, primary screen (AID 1105); details: FSTL3 binding, higher = more signal;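 further: score merges emission near 667 nm and signal to noise per printed spot across three slides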
[19] = molecular target: Dickkopf-related protein 1 (Homo sapiens) (UniProt O94907); assay: small molecules binding DKK1 protein – biochemical, small-molecule microarray, 635 nm fluorescence scan, primary screen (AID 1106); details: higher = more signal;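 further: score merges emission near 667 nm with signal to noise over three replicate slides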
[20] = test system: Inhibin beta A chain (activin A); assay: small molecules binding activin A – biochemical, small-molecule microarray, 635 nm fluorescence scan, primary screen (AID 1107); details: INHBA, higher = more signal;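 further: mouse activin A protein probed at 4.33 µg/mL on printed slides; score merges bound-protein fluorescence near 667 nm with spot signal-to-noise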

Chain of Epidermal growth factor receptor (Homo sapiens) (P00533 whole entry, looked up): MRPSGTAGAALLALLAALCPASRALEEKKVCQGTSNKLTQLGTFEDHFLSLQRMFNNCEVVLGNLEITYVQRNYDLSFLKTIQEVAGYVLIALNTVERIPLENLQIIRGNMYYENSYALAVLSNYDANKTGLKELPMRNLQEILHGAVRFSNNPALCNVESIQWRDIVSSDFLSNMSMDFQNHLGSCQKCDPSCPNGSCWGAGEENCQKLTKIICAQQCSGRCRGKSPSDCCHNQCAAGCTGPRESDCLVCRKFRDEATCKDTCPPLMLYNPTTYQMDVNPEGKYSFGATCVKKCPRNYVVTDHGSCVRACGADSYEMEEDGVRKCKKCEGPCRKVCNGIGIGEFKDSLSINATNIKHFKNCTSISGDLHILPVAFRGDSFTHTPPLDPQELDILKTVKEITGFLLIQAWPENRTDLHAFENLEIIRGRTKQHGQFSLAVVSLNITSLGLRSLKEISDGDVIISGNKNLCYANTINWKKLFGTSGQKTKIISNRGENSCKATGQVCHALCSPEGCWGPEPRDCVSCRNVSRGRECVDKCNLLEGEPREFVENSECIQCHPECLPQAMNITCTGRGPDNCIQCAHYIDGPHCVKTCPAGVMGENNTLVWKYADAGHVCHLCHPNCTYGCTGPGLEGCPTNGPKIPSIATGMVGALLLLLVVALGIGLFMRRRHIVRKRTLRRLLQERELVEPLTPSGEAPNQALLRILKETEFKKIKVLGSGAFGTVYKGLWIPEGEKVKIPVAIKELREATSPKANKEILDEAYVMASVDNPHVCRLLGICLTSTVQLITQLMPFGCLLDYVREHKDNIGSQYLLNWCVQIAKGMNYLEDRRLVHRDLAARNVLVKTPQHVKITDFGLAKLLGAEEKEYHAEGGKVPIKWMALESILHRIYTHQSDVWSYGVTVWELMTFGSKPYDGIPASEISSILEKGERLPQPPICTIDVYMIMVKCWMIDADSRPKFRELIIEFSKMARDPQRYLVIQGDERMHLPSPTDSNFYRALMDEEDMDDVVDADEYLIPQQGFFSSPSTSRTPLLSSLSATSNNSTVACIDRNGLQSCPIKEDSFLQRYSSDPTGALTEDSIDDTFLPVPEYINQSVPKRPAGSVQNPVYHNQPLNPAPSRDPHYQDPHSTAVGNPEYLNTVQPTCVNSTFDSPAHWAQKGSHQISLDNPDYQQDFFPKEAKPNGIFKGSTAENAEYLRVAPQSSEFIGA
Chain of Torsin-1A-interacting protein 2 (Homo sapiens) (Q8NFQ8 whole entry, looked up): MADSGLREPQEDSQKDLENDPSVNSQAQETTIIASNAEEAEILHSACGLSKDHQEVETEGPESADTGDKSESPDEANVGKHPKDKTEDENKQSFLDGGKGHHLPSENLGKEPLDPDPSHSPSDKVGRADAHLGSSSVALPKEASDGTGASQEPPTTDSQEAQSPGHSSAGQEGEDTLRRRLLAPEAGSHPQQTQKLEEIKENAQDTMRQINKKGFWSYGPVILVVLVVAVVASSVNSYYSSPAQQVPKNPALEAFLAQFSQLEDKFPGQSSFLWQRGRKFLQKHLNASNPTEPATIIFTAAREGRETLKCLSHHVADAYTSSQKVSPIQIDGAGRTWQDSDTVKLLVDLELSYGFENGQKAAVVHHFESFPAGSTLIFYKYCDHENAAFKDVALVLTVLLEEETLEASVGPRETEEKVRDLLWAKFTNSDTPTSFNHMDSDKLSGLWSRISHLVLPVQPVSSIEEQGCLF
Chain of Follistatin-related protein 3 (Homo sapiens) (O95633 whole entry, looked up): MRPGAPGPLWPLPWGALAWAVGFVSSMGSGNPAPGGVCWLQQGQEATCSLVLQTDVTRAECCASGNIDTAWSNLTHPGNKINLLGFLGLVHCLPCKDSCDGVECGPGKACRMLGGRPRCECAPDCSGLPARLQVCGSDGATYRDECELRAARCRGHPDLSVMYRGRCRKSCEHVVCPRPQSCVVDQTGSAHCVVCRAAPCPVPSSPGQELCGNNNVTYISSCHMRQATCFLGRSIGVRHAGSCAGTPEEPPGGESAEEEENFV
Chain of Dickkopf-related protein 1 (Homo sapiens) (O94907 whole entry, looked up): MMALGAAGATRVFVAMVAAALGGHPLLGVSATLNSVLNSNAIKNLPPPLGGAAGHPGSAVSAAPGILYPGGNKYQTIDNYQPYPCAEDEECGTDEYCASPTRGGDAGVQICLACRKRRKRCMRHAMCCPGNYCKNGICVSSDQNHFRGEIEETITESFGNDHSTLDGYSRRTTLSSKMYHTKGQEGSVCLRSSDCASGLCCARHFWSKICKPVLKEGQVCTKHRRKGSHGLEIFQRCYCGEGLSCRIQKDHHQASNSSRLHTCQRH
Chain of Neurogenic locus notch homolog protein 3 (Homo sapiens) (Q9UM47 whole entry, looked up): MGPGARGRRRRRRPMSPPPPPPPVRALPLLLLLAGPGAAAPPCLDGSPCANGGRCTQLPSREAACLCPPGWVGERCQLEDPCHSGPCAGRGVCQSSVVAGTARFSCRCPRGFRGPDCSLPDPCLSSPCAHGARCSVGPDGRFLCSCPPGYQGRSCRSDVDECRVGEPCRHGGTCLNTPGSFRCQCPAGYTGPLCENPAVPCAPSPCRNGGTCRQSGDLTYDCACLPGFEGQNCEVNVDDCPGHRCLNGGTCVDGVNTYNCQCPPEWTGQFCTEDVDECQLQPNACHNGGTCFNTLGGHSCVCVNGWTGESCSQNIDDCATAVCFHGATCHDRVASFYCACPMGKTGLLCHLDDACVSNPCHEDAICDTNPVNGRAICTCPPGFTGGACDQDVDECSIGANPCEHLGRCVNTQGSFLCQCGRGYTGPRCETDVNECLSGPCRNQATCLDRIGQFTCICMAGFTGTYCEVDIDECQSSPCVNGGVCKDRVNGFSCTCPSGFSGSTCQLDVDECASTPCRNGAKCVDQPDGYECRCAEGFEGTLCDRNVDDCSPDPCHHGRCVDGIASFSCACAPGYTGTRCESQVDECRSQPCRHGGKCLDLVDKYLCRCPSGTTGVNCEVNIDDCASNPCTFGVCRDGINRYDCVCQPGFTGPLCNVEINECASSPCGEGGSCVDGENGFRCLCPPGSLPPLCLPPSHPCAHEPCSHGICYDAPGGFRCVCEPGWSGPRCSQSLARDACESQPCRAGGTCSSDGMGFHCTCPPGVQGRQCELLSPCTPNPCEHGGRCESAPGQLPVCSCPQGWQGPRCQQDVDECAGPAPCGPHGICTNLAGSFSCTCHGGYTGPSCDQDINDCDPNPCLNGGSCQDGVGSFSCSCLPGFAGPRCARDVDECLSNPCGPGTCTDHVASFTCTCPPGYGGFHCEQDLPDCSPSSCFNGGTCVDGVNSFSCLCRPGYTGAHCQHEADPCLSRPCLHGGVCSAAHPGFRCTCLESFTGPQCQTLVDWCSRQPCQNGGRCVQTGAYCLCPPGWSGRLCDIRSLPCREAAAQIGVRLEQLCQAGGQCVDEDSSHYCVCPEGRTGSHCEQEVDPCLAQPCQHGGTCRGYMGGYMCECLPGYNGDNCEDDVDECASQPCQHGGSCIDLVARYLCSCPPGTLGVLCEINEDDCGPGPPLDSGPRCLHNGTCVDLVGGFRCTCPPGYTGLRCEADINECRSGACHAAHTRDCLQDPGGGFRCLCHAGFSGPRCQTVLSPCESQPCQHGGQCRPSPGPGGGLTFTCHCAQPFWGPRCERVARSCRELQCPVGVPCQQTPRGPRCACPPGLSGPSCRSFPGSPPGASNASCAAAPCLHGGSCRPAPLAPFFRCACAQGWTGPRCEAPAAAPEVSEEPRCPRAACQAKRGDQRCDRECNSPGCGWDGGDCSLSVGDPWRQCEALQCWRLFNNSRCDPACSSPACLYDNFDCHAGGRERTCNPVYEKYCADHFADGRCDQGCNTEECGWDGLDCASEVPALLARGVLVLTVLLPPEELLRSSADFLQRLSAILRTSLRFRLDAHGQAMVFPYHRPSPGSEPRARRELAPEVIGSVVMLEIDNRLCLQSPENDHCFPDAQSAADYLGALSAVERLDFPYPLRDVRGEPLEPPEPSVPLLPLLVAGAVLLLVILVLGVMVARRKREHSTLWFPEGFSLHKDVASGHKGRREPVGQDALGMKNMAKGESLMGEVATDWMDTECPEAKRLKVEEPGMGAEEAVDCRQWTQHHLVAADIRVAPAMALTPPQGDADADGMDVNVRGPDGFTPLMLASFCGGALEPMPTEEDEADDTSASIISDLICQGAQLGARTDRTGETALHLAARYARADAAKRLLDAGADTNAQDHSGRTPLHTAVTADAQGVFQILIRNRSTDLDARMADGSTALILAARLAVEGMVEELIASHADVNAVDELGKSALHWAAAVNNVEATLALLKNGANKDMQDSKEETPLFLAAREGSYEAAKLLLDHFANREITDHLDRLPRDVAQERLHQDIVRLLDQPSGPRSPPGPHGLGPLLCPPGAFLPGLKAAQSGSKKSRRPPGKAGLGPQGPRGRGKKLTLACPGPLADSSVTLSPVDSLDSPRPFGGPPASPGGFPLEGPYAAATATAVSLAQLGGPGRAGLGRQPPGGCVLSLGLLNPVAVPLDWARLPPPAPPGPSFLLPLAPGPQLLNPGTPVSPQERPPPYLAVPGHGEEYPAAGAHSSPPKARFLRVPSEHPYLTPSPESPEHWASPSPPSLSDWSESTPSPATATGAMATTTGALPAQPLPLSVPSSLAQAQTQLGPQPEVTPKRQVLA
Chain of Fibroblast growth factor 10 (Homo sapiens) (O15520 whole entry, looked up): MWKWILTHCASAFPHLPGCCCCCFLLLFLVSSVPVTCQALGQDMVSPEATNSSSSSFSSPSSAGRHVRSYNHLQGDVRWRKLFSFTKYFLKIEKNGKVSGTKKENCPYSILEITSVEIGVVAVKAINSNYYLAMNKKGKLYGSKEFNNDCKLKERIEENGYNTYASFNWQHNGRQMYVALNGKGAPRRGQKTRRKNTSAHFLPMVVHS

Structure (SMILES): COc1ccc([Si](C)(C)[C@H]2[C@H](CC(=O)N(CCO)Cc3ccccc3)O[C@@]3(C(=O)N(C)c4c(Br)cc(C)cc43)[C@@H]2C)cc1
- composite z-score [1]: 1.46
- z-score [2]: -1.62 (inactive)
- z-score [3]: -1.59 (inactive)
- z-score [4]: 1.93 (inactive)
- composite z-score [5]: 1.25
- z-score [6]: 0.114 (inactive)
- composite z-score [7]: 0.0256
- composite z-score [8]: 1.79
- composite z-score [9]: 0.758
- composite z-score [10]: -0.126
- composite z-score [11]: 0.827
- composite z-score [12]: -0.0876
- composite z-score [13]: -0.356
- z-score [14]: -1.34 (inactive)
- composite z-score [15]: 0.968
- composite z-score [16]: 0.691
- composite z-score [17]: 1.19
- composite z-score [18]: 1.18
- composite z-score [19]: 0.766
- composite z-score [20]: 0.611

Structure (SMILES): O=C1C[C@]2(c3ccc([N+](=O)[O-])cc3)C(=O)N(C3CC3)c3cc(CO)ccc3[C@H]2N1CC12CC3CC(CC(C3)C1)C2
- composite z-score [1]: 0.739
- z-score [2]: -0.263 (inactive)
- z-score [3]: 0.436 (inactive)
- z-score [4]: -0.574 (inactive)
- composite z-score [5]: 1.87
- z-score [6]: -1.29 (inactive)
- composite z-score [7]: -0.171
- composite z-score [8]: -1.02
- composite z-score [9]: -0.466
- composite z-score [10]: -0.228
- composite z-score [11]: 0.437
- composite z-score [12]: -0.105
- composite z-score [13]: 0.617
- z-score [14]: -0.922 (inactive)
- composite z-score [15]: -0.511
- composite z-score [16]: -0.393
- composite z-score [17]: -0.951
- composite z-score [18]: -0.924
- composite z-score [19]: -0.769
- composite z-score [20]: -0.383

Structure (SMILES): CCCCCC1=C2CNC(C)(C(=O)OC)C=C2C(C)C1=O (stereo not given)
- composite z-score [1]: -0.998
- z-score [2]: 0.511 (inactive)
- z-score [3]: 1.7 (inactive)
- z-score [4]: 1.48 (inactive)
- composite z-score [5]: 1.14
- z-score [6]: -0.67 (inactive)
- composite z-score [7]: 0.118
- composite z-score [8]: -0.947
- composite z-score [9]: -0.426
- composite z-score [10]: -0.0581
- composite z-score [11]: -0.0215
- composite z-score [12]: 0.827
- composite z-score [13]: 0.865
- z-score [14]: 1.23 (inactive)
- composite z-score [15]: 0.0992
- composite z-score [16]: -1.1
- composite z-score [17]: -0.476
- composite z-score [18]: -0.713
- composite z-score [19]: -0.52
- composite z-score [20]: 1.16

Structure (SMILES): [N-]=[N+]=Nc1ccccc1[C@@H]1OC(c2ccc(OCCCO)cc2)=N[C@]1(Cc1ccccc1)C(=O)O
- composite z-score [1]: 1.56
- z-score [2]: 0.85 (inactive)
- z-score [3]: 0.594 (inactive)
- z-score [4]: 1.82 (inactive)
- composite z-score [5]: 2.43
- z-score [6]: 0.779 (inactive)
- composite z-score [7]: 0.106
- composite z-score [8]: 0.522
- composite z-score [9]: 1.05
- composite z-score [10]: -0.268
- composite z-score [11]: 0.77
- composite z-score [12]: 0.973
- composite z-score [13]: 0.0948
- z-score [14]: -0.689 (inactive)
- composite z-score [15]: 0.747
- composite z-score [16]: 0.655
- composite z-score [17]: -0.129
- composite z-score [18]: 0.455
- composite z-score [19]: -0.347
- composite z-score [20]: 1.2

Structure (SMILES): O=C1O[C@H](c2ccccc2)[C@H](c2ccccc2)N2[C@H]1[C@@H](C(=O)O)[C@]1(C(=O)Nc3ccc(C#CCCO)cc31)[C@H]2c1ccccc1OCCO
- composite z-score [1]: 1.09
- z-score [2]: 0.642 (inactive)
- z-score [3]: -0.495 (inactive)
- z-score [4]: 0.224 (inactive)
- composite z-score [5]: 2.97
- z-score [6]: 0.18 (inactive)
- composite z-score [7]: -0.13
- composite z-score [8]: 0.55
- composite z-score [9]: 0.116
- composite z-score [10]: -0.204
- composite z-score [11]: 0.582
- composite z-score [12]: -0.445
- composite z-score [13]: 0.094
- z-score [14]: -0.888 (inactive)
- composite z-score [15]: 0.258
- composite z-score [16]: -0.532
- composite z-score [17]: -0.329
- composite z-score [18]: -0.224
- composite z-score [19]: -0.0493
- composite z-score [20]: 0.671

Structure (SMILES): CC(=O)NCCCC[C@@H]1NC(=O)[C@@H]2C[C@H](C(=O)NCCCCCN)[C@H](c3ccc(O)cc3)N2C1=O
- composite z-score [1]: 1.32
- z-score [2]: 0.0163 (inactive)
- z-score [3]: -0.747 (inactive)
- z-score [4]: 0.536 (inactive)
- composite z-score [5]: 2.25
- z-score [6]: 2.29 (inactive)
- composite z-score [7]: 0.5
- composite z-score [8]: 0.61
- composite z-score [9]: 1.14
- composite z-score [10]: 0.328
- composite z-score [11]: 1.49
- composite z-score [12]: 1.07
- composite z-score [13]: 0.656
- z-score [14]: 0.194 (inactive)
- composite z-score [15]: 1.23
- composite z-score [16]: 1.28
- composite z-score [17]: 0.662
- composite z-score [18]: 1.02
- composite z-score [19]: 1.33
- composite z-score [20]: 1.26

Structure (SMILES): O=C(C1N=C(c2ccc(OCCCO)cc2)N(c2ccccc2)O1)N1CCCCC1 (stereo not given)
- composite z-score [1]: 1.54
- z-score [2]: -0.537 (inactive)
- z-score [3]: -0.734 (inactive)
- z-score [4]: 0.0484 (inactive)
- composite z-score [5]: 2.95
- z-score [6]: 0.828 (inactive)
- composite z-score [7]: 0.226
- composite z-score [8]: 0.684
- composite z-score [9]: 0.288
- composite z-score [10]: 0.0542
- composite z-score [11]: 0.984
- composite z-score [12]: 0.88
- composite z-score [13]: 0.0556
- z-score [14]: -0.577 (inactive)
- composite z-score [15]: 0.648
- composite z-score [16]: 1.22
- composite z-score [17]: -0.0036
- composite z-score [18]: 0.181
- composite z-score [19]: 0.291
- composite z-score [20]: 0.088

Structure (SMILES): C=CCNC(=O)[C@H]1[C@@H]2C(=O)O[C@@H](c3ccccc3)[C@@H](c3ccccc3)N2[C@@H](c2ccccc2OCCO)[C@]12C(=O)N(C(=O)OCCOC)c1ccc(C#CC3(O)CCCCCC3)cc12
- composite z-score [1]: 1.56
- z-score [2]: -0.22 (inactive)
- z-score [3]: -0.444 (inactive)
- z-score [4]: 4.93 (inactive)
- composite z-score [5]: 3.1
- z-score [6]: 1.31 (inactive)
- composite z-score [7]: -0.0499
- composite z-score [8]: 0.592
- composite z-score [9]: 0.759
- composite z-score [10]: -0.0455
- composite z-score [11]: 1.32
- composite z-score [12]: -0.115
- composite z-score [13]: 0.457
- z-score [14]: -0.725 (inactive)
- composite z-score [15]: 1.13
- composite z-score [16]: 0.562
- composite z-score [17]: 0.383
- composite z-score [18]: 0.502
- composite z-score [19]: -0.515
- composite z-score [20]: 1.07

Structure (SMILES): COCCCNC(=O)[C@@H]1c2ccccc2C(=O)N(C(C)C)[C@H]1c1ccc(CO)cc1
- composite z-score [1]: -0.325
- z-score [2]: 0.602 (inactive)
- z-score [3]: 0.439 (inactive)
- z-score [4]: 0.395 (inactive)
- composite z-score [5]: -0.719
- z-score [6]: -0.214 (inactive)
- composite z-score [7]: 0.0321
- composite z-score [8]: 0.523
- composite z-score [9]: -0.406
- composite z-score [10]: -0.02
- composite z-score [11]: 0.634
- composite z-score [12]: -0.0293
- composite z-score [13]: 0.39
- z-score [14]: 0.555 (inactive)
- composite z-score [15]: -0.346
- composite z-score [16]: -0.291
- composite z-score [17]: -0.104
- composite z-score [18]: 0.115
- composite z-score [19]: 0.0487
- composite z-score [20]: 0.761

Structure (SMILES): COC(=O)[C@@H]1N=C(c2ccc(OCCCO)cc2)O[C@@H]1c1ccccc1
- composite z-score [1]: -1.01
- z-score [2]: -1.16 (inactive)
- z-score [3]: -2.33 (inactive)
- z-score [4]: -2.55 (inactive)
- composite z-score [5]: 1.58
- z-score [6]: 1.11 (inactive)
- composite z-score [7]: -0.149
- composite z-score [8]: -0.993
- composite z-score [9]: -1
- composite z-score [10]: -0.0485
- composite z-score [11]: 1.76
- composite z-score [12]: 0.311
- composite z-score [13]: 0.725
- z-score [14]: -2.07 (inactive)
- composite z-score [15]: -1.4
- composite z-score [16]: -1.33
- composite z-score [17]: -0.665
- composite z-score [18]: -1.22
- composite z-score [19]: -1.71
- composite z-score [20]: -0.0285
